Records with an inconclusive call do not appear. Active and inactive are the calls of the source. Calls come from the whole dose curve; as a rule, active = well fitted inhibition curve with a large enough effect; inconclusive = small, poorly fitted or top-dose-only effect; inactive = flat fitted curve, though single readings scatter.
Experiments:
Test in all cases: qHTS assay to identify novel small-molecules to repurpose for Merkel cell carcinoma treatment (AID 1296009); note: nearly all actives have a fitted effect of over 60% in size
[1] = test system: MKL-1; details: MCC and control cell lines, CellTiter-Glo viability, 72 h; series mostly up to 46 µM
How it was run: (§1)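 Viability readout: ATP luminescence (CellTiter-Glo) after 72 hr drug exposure at 37 degree celsius. Dose-response format was 8 points for NPC and 11 points for MIPE; data normalized to in-plate controls.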

[2] = test system: MKL-2; details: MCC and control cell lines, CellTiter-Glo viability, 72 h; series mostly up to 46 µM
How it was run: as §1

[3] = test system: NIH3T3; details: MCC and control cell lines, CellTiter-Glo viability, 72 h; at 44.8 µM (top of the series) unless noted
How it was run: as §1

[4] = test system: UISO; details: MCC and control cell lines, CellTiter-Glo viability, 72 h; series mostly up to 46 µM
How it was run: as §1

[5] = test system: WaGa; details: MCC and control cell lines, CellTiter-Glo viability, 72 h; series mostly up to 46 µM
How it was run: as §1

Measured: Potency

O=C(c1ccc(F)cc1)N1CCC[C@H](c2nc(-c3ccc(F)cc3)no2)C1
inactive: [1] | [2] | [3] | [4] | [5]

CC(C)(O)[C@H]1CC[C@@](C)([C@H]2[C@@H](O)C[C@@]3(C)[C@@H]4C[C@H](O[C@@H]5O[C@H](CO)[C@@H](O)[C@H](O)[C@@H]5O)[C@H]5C(C)(C)[C@@H](O[C@@H]6OC[C@@H](O)[C@H](O)[C@@H]6O)CC[C@@]56C[C@@]46CC[C@]23C)O1
inactive: [1] | [2] | [3] | [4] | [5]

Cc1ccc(O)c(C(CCN(C(C)C)C(C)C)c2ccccc2)c1 (configuration not stated)
inactive: [1] | [2] | [3] | [4] | [5]

Oc1cc2c(cc1O)C1c3ccc(O)c(O)c3OCC1(O)C2 (configuration not stated)
inactive: [1] | [2] | [3] | [4] | [5]

CC[C@H]1OC(=O)[C@H](C)[C@@H](O[C@H]2C[C@@](C)(OC)[C@@H](O)[C@H](C)O2)[C@H](C)[C@@H](O[C@@H]2O[C@H](C)C[C@H](N(C)C)[C@@H]2O)[C@](C)(OC)C[C@@H](C)C(=O)[C@H](C)[C@@H](O)[C@]1(C)O
inactive: [1] | [2] | [3] | [4] | [5]

NC(=O)c1ncn([C@@H]2O[C@H](CO)[C@@H](O)[C@@H]2O)c1N
inactive: [1] | [2] | [3] | [4] | [5]

Nc1ncn([C@@H]2O[C@H](CO)[C@@H](O)[C@@H]2O)c(=O)n1
inactive: [1] | [2]

O=C(O)[C@H](CC(=O)N1C[C@@H]2CCCC[C@H]2C1)Cc1ccccc1
inactive: [1] | [2] | [3] | [4] | [5]

Source: PubChem BioAssay (NCATS)
